According to ChEMBL document CHEMBL4513141, “CO-ADD screening of NIH (USA) - Clinical Collection” (2021):
Measured potencies and affinities stand elsewhere.

What was measured:
Klebsiella pneumoniae = settings: Concentration 20 uM; ASSAY_TEST Inhibition of Bacterial Growth; detection method Absorption (OD600); MEDIA CAMHB; plate type 384well; NBS; CORNING #3640; time 18 hr
Candida albicans = settings: 20 µM
Cryptococcus neoformans = settings: Concentration 20 uM; ASSAY_TEST Inhibition of Fungal Growth; detection method Resazurin; Absorption (OD600-OD570); plate type 384well; NBS; CORNING #3640

Compound | Inhibition (Klebsiella pneumoniae) | Inhibition (Candida albicans) | Inhibition (Cryptococcus neoformans)
CCOC(=O)C1(c2ccccc2)CCN(CCC(C#N)(c2ccccc2)c2ccccc2)CC1.Cl [DIPHENOXYLATE HYDROCHLORIDE] | 2.24% | 4.81% | -16.2%
Cl.c1ccc2c(CC3=NCCN3)cccc2c1 [NAPHAZOLINE HYDROCHLORIDE] | 13.63% | 3.38% | -4.12%
CN/C(=N\CCSCc1nc[nH]c1C)NC#N [CIMETIDINE] | 3.14% | 3.16% | 2.1%
C[C@]12CC(C=O)=C(O)C[C@@H]1CC[C@@H]1[C@@H]2CC[C@@]2(C)[C@H]1CC[C@]2(C)O | 6.07% | 6.85% | 3.15%
Cc1cc(NS(=O)(=O)c2ccc(N)cc2)no1 [SULFAMETHOXAZOLE] | 4.09% | 6.42% | 2.83%
C[C@]12CC[C@H]3[C@@H](CCC4=CC(=O)CC[C@@H]43)[C@@H]1CC[C@@H]2O [NANDROLONE] | 5.92% | 7.15% | -1.13%
CC(C(=O)O)c1ccc(-c2ccccc2)c(F)c1 (stereo not given) [FLURBIPROFEN] | 4.59% | 8.89% | -3.5%
c1ccc2c(c1)Nc1ccccc1S2 [PHENOTHIAZINE] | 1.87% | 4.65% | 6.01%
Cc1nnc2n1-c1ccc(Cl)cc1C(c1ccccc1)=NC2 [ALPRAZOLAM] | 8.67% | 1.98% | -4.87%
C[C@]12CC[C@H](O)CC1=CC[C@@H]1[C@@H]2CC[C@]2(C)C(=O)CC[C@@H]12 [PRASTERONE] | 10.09% | 14.5% | 2.55%
